Screening data deposited in PubChem BioAssay by National Center for Advancing Translational Sciences (NCATS).
GLP-1R inv ag: inverse agonists of human GLP-1 receptor | P43220 | HEK293 GLP-1R CRE-luciferase, luminescence, 24 h; GLP-1R form is constitutively active | Potency, µM (doses to about 38.3 µM), without a hit: at the highest dose activity change, negative = inhibition, hits mostly inhibitors | hit rate 1.6% among 410,000 | AID 624417; further: potency means the concentration at half of the fitted maximal effect; on the % scale 0 is the no-effect control and ±100 the full control effect; nearly all actives have a fitted effect of over 55% in size
Target sequence (P43220 whole entry, looked up): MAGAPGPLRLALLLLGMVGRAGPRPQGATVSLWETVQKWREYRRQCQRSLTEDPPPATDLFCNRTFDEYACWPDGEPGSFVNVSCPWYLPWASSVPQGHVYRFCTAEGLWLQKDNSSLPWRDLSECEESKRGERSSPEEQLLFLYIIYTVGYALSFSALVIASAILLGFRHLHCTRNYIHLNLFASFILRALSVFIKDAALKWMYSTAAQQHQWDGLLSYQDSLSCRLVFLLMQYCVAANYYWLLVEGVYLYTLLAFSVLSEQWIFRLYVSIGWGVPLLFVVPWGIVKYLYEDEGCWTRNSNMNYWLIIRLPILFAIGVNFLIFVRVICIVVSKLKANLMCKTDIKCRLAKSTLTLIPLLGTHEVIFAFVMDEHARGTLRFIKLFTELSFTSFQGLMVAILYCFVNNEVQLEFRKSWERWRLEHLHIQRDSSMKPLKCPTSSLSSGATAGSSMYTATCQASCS
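GLP-1R inverse agonism mode: basal reporter luminescence in engineered HEK293 cells measured after one day of compound exposure at 37 deg C, with a 12 min room-temperature detection step.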
CCT modulator: changes cytosolic chaperonin activity. activity change, % (concentration not given with the values), hits read low. hit rate 0.3% among 360,000. purified chaperonin ATPase assay, HTRF ADP detection, 30 min; in the data active means activity change below about -30%; further: on the % scale 0 is the no-effect control and ±100 the full control effect
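Enzyme 40 or 20 nM (batch-dependent) in Tris pH 7.4/KCl/MgCl2/DTT; cpd 76 uM single point; ATP 10 uM; 30 min 37 °C; Transcreener ADP HTRF detection, 30 min RT; ratio 665/615.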
uPA surface inh: cell surface uPA generation inhibition; cell surface uPA generation assay, qHTS; Potency, µM (series often up to 38.3 µM), for inactives: at the top dose activity change, negative = inhibition, hits mostly inhibitors; hit rate 0.31% among 330,000; AID 540303; active means well fitted inhibition curve with a large enough effect; inconclusive means small, poorly fitted or top-dose-only effect; inactive means no such curve, though single readings can be large or run the other way; tested in mouse RAW 264.7 cells; further: potency means the concentration at half of the fitted maximal effect; on the % scale 0 is the no-effect control and ±100 the full control effect; nearly all actives have a fitted effect of over 55% in size
Mm-Cpn inhibitor: blocks the Methanococcus maripaludis chaperonin Mm-Cpn. hit rate 0.031% among 330,000. Potency, µM (top dose mostly 76.9 µM), inactives show top-dose activity, negative = inhibition, usual class: inhibitors. purified Mm-Cpn ATPase, ADP Transcreener TR-FRET; further: potency means the concentration at half of the fitted maximal effect; on the % scale 0 is the no-effect control and ±100 the full control effect; nearly all actives have a fitted effect of over 80% in size
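Purified archaeal chaperonin (25 nM final) was preincubated with compound for 10 min at 37°C, then ATP (10 uM final) was added for 30 min at 37°C in Tris pH 7.4/KCl/MgCl2/DTT buffer. ADP was quantified by HTRF Transcreener TR-FRET.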
HEK293 tox: cytotoxic in the GLP-1 receptor inverse agonist counter-screen. HEK293 cAMP-luciferase reporter cells, luminescence, 24 h. Potency, µM (titrated, usually from 38.3 µM), for inactives: at the top dose activity change, negative = inhibition, hits mostly inhibitors. hit rate 0.13% among 410,000;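 further: loss of luciferase light is scored as toxicity; potency means the concentration at half of the fitted maximal effect; on the % scale 0 is the no-effect control and ±100 the full control effect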
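To flag toxic compounds, the library was rerun on cells for 24 hr at 37 deg C and 5% CO2. Viability-linked luminescence was captured 12 min after adding luciferase detection reagent.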
GLP1R ag: activates the human GLP-1 receptor; HEK293 GLP-1R CRE-luciferase, luminescence, 4-6 h; cells express a hypersensitive GLP-1R form; P43220; Potency, µM (top dose mostly 45.6 µM), for the others: at the top dose activation, usual class: activators; hit rate 0.007% among 380,000; further: potency means the concentration at half of the fitted maximal effect; % of control where 0% means no effect
Starred values were filed as active, the others as inactive; ? = inconclusive; / = no result shown; ! = not active in a repeat; [ ] = remark or other dose. The list is not random: actives were taken first. Their share in the collection is about 2.2%. Unless noted, the call rests on the fitted dose curve; in most records, active means well fitted curve in the direction sought with a large enough effect; inconclusive means small, poorly fitted or top-dose-only effect, or another doubt; inactive means no such curve, though single readings can be large; an effect the other way counts as inactive or inconclusive.

SMILES | GLP-1R inv ag | CCT modulator | uPA surface inh | Mm-Cpn inhibitor | HEK293 tox | GLP1R ag
O=C(NCCCN1CCCC1)c1ccc2c(c1)N(Cc1ccccc1F)C(=O)c1ccccc1S2=O (stereo not drawn) | 8.9µM* | -1 | -26% | -6% | -1% | 0%
CCOC(=O)C(CC)N1CCN(Cc2ccc(F)cc2)C(=O)C1=O (stereo not drawn) | 12% | / | / | / | -5% | /
COc1ccc(-n2c(=O)c3c(c4cc(OC)ccc4n3C)n(CCC(C)C)c2=O)cc1 | 7% | / | / | / | -1% | 3%
COc1cc(CNc2ncnc3c2ncn3[C@H]2CN(Cc3ccccc3)C[C@@H](COC(C)=O)O2)cc(OC)c1OC | 11% | -38* | / | / | 2% | -3%
CC(C)(C)C1CCc2onc(C(=O)Nc3cccc(O)c3)c2C1 (stereo not drawn) | / | / | / | -4% | / | /
Cc1cc(Cl)ccc1OCC(=O)N1CCCN(C(=O)COc2ccc(Cl)cc2C)CC1 | ? | 2 | -4% | -1% | -24% | -16%
Cc1ccccc1C(=O)Nc1nnc(S(=O)(=O)N2c3ccccc3CC2C)s1 (stereo not drawn) | 11µM* | / | / | / | -3% | /
COc1ccc(S(=O)(=O)N2N=C(c3ccc(NS(C)(=O)=O)cc3)CC2c2ccco2)cc1 (stereo not drawn) | 3% | -1 | -11% | 3% | -5% | 8%
CC1CCc2[nH]c3ccc(C(=O)N4CCCC(C(F)(F)F)C4)cc3c2C1 (stereo not drawn) | 10µM* | 0 | 7% | 1% | -13% | -14%
Cc1sc(NC(=O)c2ccco2)c(C(c2cccnc2)N2CCC(C)CC2)c1C (stereo not drawn) | 8.9µM* | -1 | 5% | 0% | -28% | -3%
Cc1cc(Cl)ccc1OC(C)C(=O)N1CCCN(C(=O)C(C)Oc2ccc(Cl)cc2C)CC1 (stereo not drawn) | 5µM* | 1 | -5% | -2% | ? | -25%
COc1cc(NC(=O)c2ccc(C)cc2C)ccc1NC(=O)c1cccs1 | 25% | -3 | 2% | 0% | 6% | 5%
CCOc1c2ccc(C(=O)NCc3ccc(OC(F)(F)F)cc3)cc2nn1CC | -15% | -59* | 10% | 0% | -19% | 15%
O=C(CSc1nnc(COc2ccc(Cl)cc2)o1)N1c2ccccc2CCc2ccccc21 | 3.5µM* | -3 | -11% | 1% | ? | -3%
CCOc1ccc2nc(NS(=O)(=O)Cc3ccccc3)sc2c1 | 10µM* | -1 | -13% | -2% | ? | 4%
O=C(NCc1ccccc1F)c1cccs1 | 10% | -37* | / | 0% | -3% | 1%
CC(Oc1ccccc1)C(=O)Nc1ccccc1C(=O)OCc1cc(=O)n2nc(C(C)C)sc2n1 (stereo not drawn) | 2% | / | / | / | 7% | /
Cc1ccccc1NC(=O)c1c(C)nn(-c2ccccc2)c1Cl | ? | -40* | 7% | 0% | -4% | 15%
CCOC(=O)C1CCCN(C(=O)c2ccc(C)c(NC(=O)C3=C(C)OCCS3)c2)C1 (stereo not drawn) | 35% | -66* | 3% | 0% | 9% | -4%
COc1ccccc1NS(=O)(=O)c1cccc(C(=O)NCC(c2ccccc2OC)N2CCCC2)c1 (stereo not drawn) | ? | 0 | 2% | 4% | 11% | 5%
COc1ccc(CNC(=O)CC2C[C@H](C(=O)N(C(C)C)C(C)C)[C@@]3(C)c4[nH]c5ccccc5c4CCN3C2=O)cc1OC (stereo partly drawn) | -3% | -47* | 6% | -1% | -3% | -6%
Cc1noc(C)c1S(=O)(=O)N1CCCC(C(=O)Nc2ccc(C(C)C)cc2)C1 (stereo not drawn) | -11% | / | / | / | -14% | -1%
CCOc1cc(C(=O)Nc2cc(C)ccn2)cc(OCC)c1OCC | 0% | -1 | -2% | ? | -2% | -4%
O=C(/C(=C\c1ccccc1)c1nc2ccccc2[nH]1)c1ccc(Cl)cc1 | ? | 1 | -16% | -4% | ? | 9%
CCN(CC)CCCN(Cc1cc2cc(OC)ccc2[nH]c1=O)C(=O)Nc1ccc(F)cc1 | 4.5µM* | 2 | 2% | -1% | -18% | 14%
COc1ccc(-c2nc3n(n2)C(c2ccc(OC)c(OC)c2)C(C(=O)Nc2cccnc2)=C(C)N3)cc1 (stereo not drawn) | 6% | / | / | / | 6% | /
